The source of these data is PubChem BioAssay (NCATS).

The target of assay [1] is Aldehyde dehydrogenase, mitochondrial (Homo sapiens) (UniProt P05091). Nature of the assay: qHTS for Inhibitors of the Aldehyde Dehydrogenase Family (ALDH2) Primary screen (AID 2061308). Also: nearly all actives have a fitted effect of over 55% in size. A general note: Quantitative high-throughput screening tests each substance at several concentrations.
Assay [2] has as its target Retinaldehyde dehydrogenase 3 (Homo sapiens) (UniProt P47895). Nature of the assay: qHTS for Inhibitors of the Aldehyde Dehydrogenase Family (ALDH1A3) Primary screen (AID 2061315).

The structures appear in SMILES notation. Results filed as inconclusive are left out. Where a call stands in place of a potency, no number is given. Active and inactive are the calls of the source. Calls follow the shape of the dose curve; as a rule, active = well fitted curve in the direction sought with a large enough effect; inconclusive = small, poorly fitted or top-dose-only effect, or another doubt; inactive = no such curve, though single readings can be large; an effect the other way counts as inactive or inconclusive.

For the molecule `O=C(Nc1nc(-c2ccccc2)cs1)c1ccncc1NS(=O)(=O)c1cccc(Cl)c1`, the Potency entry in assay [1] and in assay [2] was “inactive” in each case.
On to `C/C=C/C(=O)OC1/C=C/C(O)C(OC(C)=O)CCC(=O)OC1C` (stereo not given), for which the Potency entry in assay [1] and in assay [2] was “inactive” in each case.
For `Cc1nc(NCCO)c2nc(-c3ccccc3)n(CCN(C)C)c2n1`, the Potency entry in assay [1] and in assay [2] was “inactive” throughout.
`O=C1CCCC2=C1C(c1[nH]ncc1Cl)N=C(Nc1ccn[nH]1)N2` (stereo not given): the Potency result in assay [1] and in assay [2] was “inactive” each time.
In the case of `Cc1cc2c(s1)c1cnn(Cc3c(F)cc(F)cc3F)c(=O)c1n2C`, the Potency entry in assay [1] and in assay [2] was “inactive” in each case.
`O=C(OCC#CCSc1nnc(-c2ccc(F)cc2)o1)c1ccc(F)cc1`: the Potency entry in assay [1] and in assay [2] was “inactive” each time.
`O=C1CCCC2=C1C(c1[nH]ncc1Cl)NC(=NCc1ccccc1)N2` (stereo not given): the Potency entry in assay [1] and in assay [2] was “inactive” throughout.
For the molecule `Cc1ccc(NS(=O)(=O)c2cc3c(cc2N(C)C)NC(=O)CC3)cc1C`, the Potency entry in assay [1] and in assay [2] was “inactive” in each case.
For the molecule `O=C(OCC#CCSc1nnc(-c2cccc3ccccc23)o1)c1ccc(OC(F)(F)F)cc1`, the Potency entry in assay [1] and in assay [2] was “inactive” throughout.
Turning to `COc1cc(O)c(C(CC(=O)N2CCOCC2)c2ccc(OC)c(OC)c2)c(OC)c1` (stereo not given), the Potency result in assay [1] and in assay [2] was “inactive” each time.
`Cc1ccc(S(=O)(=O)N(C)c2cccc3cccnc23)cc1`: the Potency entry in assay [1] and in assay [2] was “inactive” in each case.
With `N#CCC(C1CCCC1)n1cc(-c2ncnc3[nH]ccc23)cn1` (stereo not given), the Potency result in assay [1] and in assay [2] was “inactive” each time.
For the molecule `O=C1CCCC2=C1C(c1ccccc1Br)N=C(Nc1nc3ccccc3o1)N2` (stereo not given), the Potency result in assay [1] and in assay [2] was “inactive” each time.
Consider `O=c1c2ccccc2nc2sc(NCc3ccc(Oc4ccccc4)cc3)nn12`, for which the Potency entry in assay [1] and in assay [2] was “inactive” throughout.
Turning to `COc1ccc2nc(-c3cccc(OCc4ccccc4)c3)sc2c1`, the Potency result in assay [1] and in assay [2] was “inactive” each time.
Take `COc1ccc(CCC(=O)NCCc2nc3ccccc3n2CCOc2ccc(C)cc2)cc1`: the Potency result in assay [1] and in assay [2] was “inactive” in each case.
On to `Cc1ccc(S(=O)(=O)Nc2cnccc2C(=O)Nc2nc(-c3cccc(F)c3)cs2)cc1`, for which the Potency entry in assay [1] and in assay [2] was “inactive” throughout.
In the case of `Clc1ccc(-c2nc3ccccc3s2)cc1`, the Potency entry in assay [1] and in assay [2] was “inactive” throughout.
Regarding `Cc1cc(NS(=O)(=O)c2ccc(NC(=O)CCc3ccc(Cl)c(Cl)c3)cc2)no1`, the Potency result in assay [1] and in assay [2] was “inactive” in each case.
As for `O=c1c2[nH]c3cc(Br)sc3c2cnn1Cc1ccccc1F`, the Potency entry in assay [1] and in assay [2] was “inactive” throughout.
As to `COC(=O)C1=CC[C@H](c2ccc(C)cc2)N(S(=O)(=O)c2ccc(C)cc2)[C@@H]1c1ccc(C(C)(C)C)cc1`, the Potency entry in assay [1] and in assay [2] was “inactive” each time.
Regarding `N#Cc1ccccc1S(=O)(=O)N1CCN(S(=O)(=O)c2ccc3c(c2)OCCO3)CC1`, the Potency result in assay [1] and in assay [2] was “inactive” each time.
Regarding `CC1=C(C(=O)Nc2ccccc2C)C(c2ccccc2Br)N=C(Nc2nc3ccccc3o2)N1` (stereo not given), the Potency entry in assay [1] and in assay [2] was “inactive” each time.
On to `Cc1c(P(=S)(c2ccccc2)c2ccccc2)c2ccccc2n1C(=O)Cc1ccccc1`, for which the Potency entry in assay [1] and in assay [2] was “inactive” each time.
As for `Cn1nnnc1Sc1ncnc2scc(-c3ccc(N)cc3)c12`, the Potency result in assay [1] and in assay [2] was “inactive” each time.
Take `C=C1C(=O)OC2C1CCC1(C)C(O)CCC(=C)C21` (stereo not given): the Potency result in assay [1] and in assay [2] was “inactive” in each case.
In the case of `Cc1ccc(S(=O)(=O)Nc2ccccc2C(=O)Nc2ncc(-c3ccccc3)s2)cc1`, the Potency entry in assay [1] and in assay [2] was “inactive” each time.
Consider `Cc1ccc(S(=O)(=O)N(C)c2ccccc2C(=O)Nc2nc(-c3ccccc3)cs2)cc1`, for which the Potency result in assay [1] and in assay [2] was “inactive” in each case.
Consider `O=C(Nc1cccc2c1cnn2-c1ccc(F)cc1)c1ccccn1`, for which the Potency entry in assay [1] and in assay [2] was “inactive” in each case.
Regarding `CCN(CC)CCCn1c(-c2ccccc2)nc2c(NCc3ccccc3)nc(C)nc21`, the Potency result in assay [1] and in assay [2] was “inactive” in each case.
As for `O=c1[nH]c2ccc(S(=O)(=O)N3CCN(S(=O)(=O)c4ccc5c(c4)OCCO5)CC3)cc2[nH]c1=O`, the Potency entry in assay [1] and in assay [2] was “inactive” throughout.
Take `FC(F)(F)c1cc(-c2ccc(CNc3nc(-c4ccccc4C(F)(F)F)nc4ccccc34)cc2)ccc1Cl`: the Potency result in assay [1] and in assay [2] was “inactive” each time.
On to `CC(=O)Nc1cccc(-c2csc(Nc3cc(C)ccn3)n2)c1`, for which the Potency entry in assay [1] and in assay [2] was “inactive” in each case.
As for `Cn1c2cc(CO)sc2c2cnn(Cc3ccccc3F)c(=O)c21`, the Potency entry in assay [1] and in assay [2] was “inactive” each time.
`CC(=O)Nc1sc2c(c1-c1nc3ccccc3s1)CC(C)NC2` (stereo not given): the Potency result in assay [1] and in assay [2] was “inactive” in each case.
Turning to `Cc1nnc(-c2ccccc2)n1CCCn1ccnc1`, the Potency result in assay [1] and in assay [2] was “inactive” each time.
For `CCN1CCC[C@@H]1CNC(=O)c1ccc2c(c1)NC(=O)/C(=C/c1ccccc1F)S2`, the Potency entry in assay [1] and in assay [2] was “inactive” throughout.
`CCc1ccc(S(=O)(=O)Nc2cnccc2C(=O)Nc2nc(-c3ccccc3)cs2)cc1`: the Potency result in assay [1] and in assay [2] was “inactive” in each case.
Turning to `Cc1cc(N2C(=O)c3ccccc3C2=O)no1`, the Potency entry in assay [1] and in assay [2] was “inactive” each time.
Regarding `COCOC1CCC(C(=O)Nc2ccc([S+](=O)([O-])Nc3nccs3)cc2)CC1` (stereo not given), the Potency entry in assay [1] and in assay [2] was “inactive” each time.
